Data from PubChem BioAssay (NCI).
This is part of a sample that, as a whole, favours compounds with a hit. Of some 83,000 tested, about 20% had one in any assay.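 Note: values are percent growth. 100 is the growth of untreated cells, values between 100 and 0 indicate rising inhibition; between -100 and 0 indicates cell death.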 The source made the active and inactive calls. The calls were made as follows: active = growth percent below 10; inactive = the rest.

Assays:
Assay in all cases: NCI-60 one-dose screen, 48 h (100 = growth as untreated, 0 = no growth, -100 = all killed)
Settings in all cases: 10 µM unless noted
[1] = test system: SR leukemia
[2] = test system: RPMI-8226 leukemia
[3] = test system: OVCAR-8 ovarian
[4] = test system: OVCAR-5 ovarian
[5] = test system: OVCAR-4 ovarian
[6] = test system: SK-OV-3 ovarian
[7] = test system: IGROV1 ovarian
[8] = test system: HS 578T breast
[9] = test system: NCI/ADR-RES ovarian
[10] = test system: T-47D breast
[11] = test system: BT-549 breast
[12] = test system: MDA-MB-435 melanoma
[13] = test system: SW-620 colon
[14] = test system: MCF7 breast
[15] = test system: HCT-116 colon
[16] = test system: HCC-2998 colon
[17] = test system: KM12 colon
[18] = test system: OVCAR-3 ovarian

Measured: growth

COC(=O)c1[nH]nc2c1C1(C(=O)N(C)c3ccccc31)C(C#N)=C(N)O2 (centres undefined)
inactive: [1] 113% | [2] 104% | [3] 102% | [4] 103% | [5] 97.7% | [6] 98.3% | [7] 105% | [8] 99.7% | [9] 99.7% | [10] 108% | [11] 133% | [12] 99.9% | [13] 93% | [14] 89.6% | [15] 101% | [16] 104% | [17] 103%

NS(=O)(=O)c1ccc(-n2cc(-c3cccc(NC(=O)c4ccc(N5CCOCC5)c(C(F)(F)F)c4)c3)nn2)cc1
inactive: [2] 10.2% | [3] 42.7% | [4] 67.8% | [5] 15% | [6] 69.9% | [7] 40.3% | [8] 48.9% | [9] 82.4% | [11] 73.2% | [12] 62.9% | [13] 64.5% | [14] 36.9% | [15] 32.5% | [16] 66% | [17] 25.8%
active: [1] 4.3% | [10] 4.61%

COc1ccc([C@@H]2[C@@H](O)C(=O)N2c2cc(OC)c(OC)c(OC)c2)cc1F
inactive: [2] 21.5% | [4] 31.5% | [5] 63.2% | [6] 28.3% | [7] 18.9% | [10] 68% | [13] 22.5%
active: [1] 8.72% | [3] -5.69% | [8] -2.79% | [9] -6.67% | [11] -18.5% | [12] -12% | [14] 9.59% | [15] 2.32% | [16] 5.15% | [17] 6.09%

Nc1nc(Nc2ccccc2SSc2ccccc2Nc2nc(N)nc(-c3ccccc3)n2)nc(-c2ccccc2)n1
active: [1] -47%
inactive: [2] 11.2% | [3] 73.9% | [4] 107% | [5] 63% | [6] 130% | [7] 52.2% | [18] 90.3% | [9] 14.9% | [10] 74.7% | [12] 90.6% | [13] 70.5% | [14] 68.3% | [15] 61.3% | [16] 110% | [17] 22.1%

COc1cc(-c2nn(C(C)(C)C)cc2-c2ccnc(NCCCNS(=O)(=O)c3ccc(C)cc3)n2)ccc1Cl
inactive: [1] 51.3% | [2] 88.9% | [3] 89.8% | [4] 88.1% | [5] 56.3% | [6] 106% | [7] 62.8% | [18] 95.5% | [9] 89.8% | [10] 84.6% | [12] 92.2% | [13] 93.7% | [14] 79.8% | [15] 67.4% | [16] 115% | [17] 94%

COc1ccc(/C=C/C(=O)c2cc(S(N)(=O)=O)c(OC)cc2OC)cc1
inactive: [1] 23.4% | [2] 60.9% | [3] 93% | [4] 98.3% | [5] 103% | [6] 97.2% | [7] 81.8% | [8] 89.1% | [9] 85.8% | [10] 50.3% | [11] 82.8% | [12] 53.3% | [13] 46.6% | [14] 44.3% | [15] 65.1%

CN1CCN(c2nc(-c3csc(-c4ccccc4)n3)cc3ccccc23)CC1
active: [1] -20.7% | [10] -23.3% | [12] 7.31% | [13] -19.1% | [14] 9.31% | [15] 2.27% | [16] -84.7%
inactive: [2] 14.1% | [3] 62.4% | [4] 59.4% | [5] 72.7% | [6] 81.8% | [7] 26.2% | [8] 60.6% | [9] 65.8% | [11] 96.2% | [17] 18.7%

O=C(Cn1c(-c2ccccc2)nc2cc(Cl)c(Cl)cc21)N=Nc1c(O)[nH]c2ccc(Cl)cc12
inactive: [1] 67.9% | [2] 59% | [3] 83.5% | [4] 80.5% | [5] 77.9% | [6] 85.6% | [7] 87.9% | [8] 81.3% | [9] 72.3% | [10] 61.5% | [11] 56.2% | [12] 83.2% | [13] 81.9% | [14] 71.8% | [15] 53.4% | [16] 86% | [17] 73.8%

CC(=O)c1cc(C(=O)N2c3ccccc3Sc3ccccc32)n2ccc3ccccc3c12
inactive: [1] 16.6% | [2] 50.3% | [3] 32.7% | [4] 69.7% | [5] 73.6% | [6] 48.7% | [7] 49.9% | [8] 16% | [9] 13.4% | [10] 27.5% | [11] 37% | [13] 26.3% | [14] 17.8% | [15] 24.4% | [16] 74.9% | [17] 31.7%
active: [12] 0.748%
